In PubChem BioAssay (EPA / NIEHS):
Active and inactive are the calls of the source. How the source made its calls: active means hit-call score of the fitted dose curve at least 0.9, where 1 is the maximum; inactive means score below 0.9.

What was measured:
Details in all cases: mRNA level, 48 h; actives raise or lower the signal
[1] = read-out: Fatty Acid-Binding Protein 1 (FABP1), FABP1 (gene 2168); assay: LTEA_HepaRG_FABP1: Life Technologies and Expression Analysis (LTEA) Assay for Fatty Acid-Binding Protein 1 (FABP1) using HepaRG (AID 2283494)
How it was run: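 Differentiated human HepaRG cells were exposed in duplicate for 48 h in serum-free induction medium to 8-point half-log concentration series topping at 100 uM in 0.5% DMSO. FABP1 mRNA measured by TaqMan qRT-PCR, normalized to ACTB/GAPDH/POLR2A; bidirectional fit versus DMSO.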

[2] = read-out: Cytochrome P450 4A22 (Homo sapiens) (UniProt Q5TCH4); assay: LTEA_HepaRG_CYP4A22: Life Technologies and Expression Analysis (LTEA) Assay for Cytochrome P450 4A22 (CYP4A22) using HepaRG (AID 2283495)
How it was run: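 Gene expression measured by qRT-PCR against three housekeeping genes (ACTB, GAPDH, POLR2A), with gain or loss fitted relative to 0.5% DMSO vehicle. HepaRG cultures received 48 h chemical treatment, top concentration 100 uM, half-log steps, duplicate wells.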

[3] = read-out: Cytochrome P450 7A1 (Homo sapiens) (UniProt P22680); assay: LTEA_HepaRG_CYP7A1: Life Technologies and Expression Analysis (LTEA) Assay for Cytochrome P450 7A1 (CYP7A1) using HepaRG (AID 2283496)
How it was run: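 Gene expression endpoint in human HepaRG liver cells treated for 48 h with test chemicals (up to 100 uM, 0.5% DMSO). Values come from bidirectional concentration-response fitting versus DMSO.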

[4] = read-out: Glutathione S-Transferase (GSTA2), GSTA2 (gene 2939); assay: LTEA_HepaRG_GSTA2: Life Technologies and Expression Analysis (LTEA) Assay for Glutathione S-Transferase (GSTA2) using HepaRG (AID 2283497)
How it was run: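 Human HepaRG cells, plated 48 h, then exposed in serum-free induction medium for 48 h to eight half-log concentrations up to 100 uM in 0.5% DMSO, duplicate. GSTA2 mRNA by qRT-PCR, normalized to ACTB/GAPDH/POLR2A; bidirectional fit versus DMSO.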

[5] = read-out: Glutamate-cysteine ligase catalytic (GCLC), GCLC (gene 2729); assay: LTEA_HepaRG_GCLC: Life Technologies and Expression Analysis (LTEA) Assay for Glutamate-cysteine ligase catalytic (GCLC) using HepaRG (AID 2283498)
How it was run: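 Differentiated human HepaRG cells, plated 48 h then switched to serum-free induction medium, were exposed in duplicate for 48 h to 8 half-log concentrations topping at 100 uM in 0.5% DMSO. GCLC mRNA was quantified by qRT-PCR against ACTB, GAPDH and POLR2A.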

[6] = read-out: growth arrest and DNA damage 45 (GADD45G), GADD45G (gene 10912); assay: LTEA_HepaRG_GADD45G: Life Technologies and Expression Analysis (LTEA) Assay for growth arrest and DNA damage 45 (GADD45G) using HepaRG (AID 2283499)
How it was run: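 GADD45G transcript level by qRT-PCR (housekeeping-normalized: ACTB, GAPDH, POLR2A) after 48 h chemical treatment of a single HepaRG lot in serum-free induction medium; eight-point half-log series up to 100 uM in 0.5% DMSO, duplicates, up- or down-regulation scored.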

[7] = read-out: Glutamate-cysteine ligase regulatory (GCLM), GCLM (gene 2730); assay: LTEA_HepaRG_GCLM: Life Technologies and Expression Analysis (LTEA) Assay for Glutamate-cysteine ligase regulatory (GCLM) using HepaRG (AID 2283500)
How it was run: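 Human liver HepaRG cultures receive test chemicals for 48 hours at up to 100 uM in 0.5% DMSO. GCLM expression is measured by qRT-PCR and analysed for increases or decreases against vehicle.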

[8] = read-out: Glutathione S-transferase M3 (GSTM3), GSTM3 (gene 2947); assay: LTEA_HepaRG_GSTM3: Life Technologies and Expression Analysis (LTEA) Assay for Glutathione S-transferase M3 (GSTM3) using HepaRG (AID 2283501)
How it was run: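 GSTM3 transcript levels came from Fluidigm TaqMan qRT-PCR normalized to three housekeeping genes, fitted in both directions against DMSO. HepaRG cultures received chemicals for 48 h in serum-free induction medium (0.5% DMSO), 8 half-log concentrations up to 100 uM, duplicate.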

[9] = read-out: Heat shock 70 kDa protein 1 (HSPA1A), gene 3303; assay: LTEA_HepaRG_HSPA1A: Life Technologies and Expression Analysis (LTEA) Assay for Heat shock 70 kDa protein 1 (HSPA1A) using HepaRG (AID 2283502)
How it was run: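 HSPA1A induction in human HepaRG liver cells is measured after 48 h of chemical treatment (100 uM maximum, 0.5% DMSO vehicle). Expression comes from qRT-PCR normalized to endogenous controls.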

[10] = read-out: Hypoxia-inducible factor 1-alpha (Homo sapiens) (UniProt Q16665); assay: LTEA_HepaRG_HIF1A: Life Technologies and Expression Analysis (LTEA) Assay for Hypoxia-inducible factor 1 (HIF1A) Trancription factor using HepaRG (AID 2283503)
How it was run: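 HepaRG, 48 h exposure, 8-pt half-log series from 100 uM, 0.5% DMSO vehicle, duplicates. Readout: HIF1A transcript by qRT-PCR (Fluidigm array), housekeeping-normalised. Bidirectional curve fit vs DMSO baseline.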

[11] = read-out: 3-Hydroxy-3-Methylglutaryl-CoA Synthase 2 (HMGCS2), HMGCS2 (gene 3158); assay: LTEA_HepaRG_HMGCS2: Life Technologies and Expression Analysis (LTEA) Assay for 3-Hydroxy-3-Methylglutaryl-CoA Synthase 2 (HMGCS2) using HepaRG (AID 2283504)
How it was run: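 Readout is HMGCS2 transcript by qRT-PCR, housekeeping-normalised (ACTB/GAPDH/POLR2A) and fitted bidirectionally against 0.5% DMSO. Differentiated HepaRG cells received chemicals 48 h, duplicate wells, eight half-log concentrations topping at 100 uM.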

HGF (gene 3082) = assay: LTEA_HepaRG_HGF: Life Technologies and Expression Analysis (LTEA) Assay for Hepatocyte Growth Facto (HGF) using HepaRG (AID 2283505)
How it was run: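 HGF transcript was quantified by TaqMan qRT-PCR against three housekeeping genes after 48 h treatment of HepaRG cells. Exposure ran in duplicate over eight half-log steps topping at 100 uM in 0.5% DMSO vehicle.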

[12] = read-out: Insulin Like Growth Factor 1 (IGF1), IGF1 (gene 3479); assay: LTEA_HepaRG_IGF1: Life Technologies and Expression Analysis (LTEA) Assay for Insulin Like Growth Factor 1 (IGF1) using HepaRG (AID 2283506)
How it was run: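 Using human HepaRG liver cells, IGF1 transcript induction or suppression is measured 48 h after dosing across eight concentrations capped at 100 uM. Values derive from bidirectional concentration-response fitting with DMSO as baseline.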

[13] = read-out: Intercellular Adhesion Molecule 1 (ICAM1), ICAM1 (gene 3383); assay: LTEA_HepaRG_ICAM1: Life Technologies and Expression Analysis (LTEA) Assay for Intercellular Adhesion Molecule 1 (ICAM1) using HepaRG (AID 2283507)
How it was run: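 ICAM1 transcript levels measured by qRT-PCR, normalized to three housekeeping genes (ACTB, GAPDH, POLR2A), after 48 h chemical exposure of HepaRG cells. Duplicate eight-point half-log series from 100 uM in 0.5% DMSO; gain or loss fitted against vehicle.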

[14] = read-out: Insulin-like growth factor-binding protein 1 (IGFBP1), IGFBP1 (gene 3484); assay: LTEA_HepaRG_IGFBP1: Life Technologies and Expression Analysis (LTEA) Assay for Insulin-like growth factor-binding protein 1 (IGFBP1) using HepaRG (AID 2283508)
How it was run: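 Read-out is qRT-PCR transcript level normalized to three housekeeping genes, fitted in both directions against 0.5% DMSO. Differentiated HepaRG cells received eight half-log concentrations (top 100 uM) in duplicate for 48 h in serum-free induction medium.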

[15] = read-out: Interleukin 6 (IL6), IL6 (gene 3569); assay: LTEA_HepaRG_IL6: Life Technologies and Expression Analysis (LTEA) Assay for Interleukin 6 (IL6) using HepaRG (AID 2283509)
How it was run: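 Differentiated human HepaRG cells, plated 48 h then switched to serum-free induction medium, were exposed in duplicate for 48 h to eight half-log concentrations up to 100 uM in 0.5% DMSO. IL6 mRNA measured by qRT-PCR, normalized to ACTB/GAPDH/POLR2A.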

[16] = read-out: Potassium channel subfamily K member 1 (KCNK1), KCNK1 (gene 3775); assay: LTEA_HepaRG_KCNK1: Life Technologies and Expression Analysis (LTEA) Assay for Potassium channel subfamily K member 1 (KCNK1) using HepaRG (AID 2283511)
How it was run: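 Differentiated human HepaRG cells in serum-free induction medium were exposed in duplicate for 48 h to 8 half-log concentrations up to 100 uM in 0.5% DMSO. KCNK1 mRNA was measured by TaqMan qRT-PCR, normalized to ACTB, GAPDH and POLR2A, and fitted bidirectionally versus DMSO.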

[17] = read-out: Keratin 19 (KRT19), KRT19 (gene 3880); assay: LTEA_HepaRG_KRT19: Life Technologies and Expression Analysis (LTEA) Assay for Keratin 19 (KRT19) using HepaRG (AID 2283512)
How it was run: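 KRT19 transcript measured by TaqMan qRT-PCR, referenced to three housekeeping genes, after HepaRG cells received test chemicals for 48 h. Eight half-log concentrations, top 100 uM, 0.5% DMSO vehicle; increases and decreases both fitted.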

[18] = read-out: JUN Transcription Factor, JUN (gene 3725); assay: LTEA_HepaRG_JUN: Life Technologies and Expression Analysis (LTEA) Assay for JUN Transcription Factor using HepaRG (AID 2283513)
How it was run: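 Human HepaRG liver cells receive test chemicals in 0.5% DMSO for 48 h across an eight-point range topping at 100 uM. Expression changes in JUN are scored in both directions against the DMSO vehicle.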

[19] = read-out: Interleukin 6 Receptor (IL6R), IL6R (gene 3570); assay: LTEA_HepaRG_IL6R: Life Technologies and Expression Analysis (LTEA) Assay for Interleukin 6 Receptor (IL6R) using HepaRG (AID 2283510)
How it was run: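 Concentration-response in human liver HepaRG cells: eight concentrations from 100 uM downward by half-logs, 48 h exposure, 0.5% DMSO vehicle. IL6R mRNA change measured by qRT-PCR and fitted in both directions relative to vehicle.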

Measured: AC50

Chain of Hypoxia-inducible factor 1-alpha (Homo sapiens) (Q16665 whole entry, looked up): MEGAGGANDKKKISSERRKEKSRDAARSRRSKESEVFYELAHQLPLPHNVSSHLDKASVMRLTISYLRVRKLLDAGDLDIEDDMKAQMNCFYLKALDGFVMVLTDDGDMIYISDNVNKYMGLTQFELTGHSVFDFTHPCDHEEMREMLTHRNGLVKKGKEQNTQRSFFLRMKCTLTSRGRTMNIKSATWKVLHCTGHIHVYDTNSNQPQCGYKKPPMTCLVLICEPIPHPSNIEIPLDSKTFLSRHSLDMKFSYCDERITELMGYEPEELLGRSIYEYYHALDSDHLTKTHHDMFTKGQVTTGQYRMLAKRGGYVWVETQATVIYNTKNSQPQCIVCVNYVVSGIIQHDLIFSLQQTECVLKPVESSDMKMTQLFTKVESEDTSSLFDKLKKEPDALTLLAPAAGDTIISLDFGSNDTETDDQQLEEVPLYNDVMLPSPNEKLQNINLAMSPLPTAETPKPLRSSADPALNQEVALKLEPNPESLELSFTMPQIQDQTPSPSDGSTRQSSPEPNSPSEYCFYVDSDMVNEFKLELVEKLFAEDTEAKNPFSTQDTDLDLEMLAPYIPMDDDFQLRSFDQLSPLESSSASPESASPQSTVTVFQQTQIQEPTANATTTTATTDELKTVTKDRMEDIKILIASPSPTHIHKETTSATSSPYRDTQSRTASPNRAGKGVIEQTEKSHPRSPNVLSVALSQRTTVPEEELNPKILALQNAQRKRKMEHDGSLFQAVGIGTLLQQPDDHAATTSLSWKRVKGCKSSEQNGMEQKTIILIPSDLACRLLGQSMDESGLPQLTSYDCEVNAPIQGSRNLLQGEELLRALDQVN

OC[C@H]1O[C@@](CO)(O[C@H]2O[C@H](CO)[C@@H](O)[C@H](O)[C@H]2O)[C@@H](O)[C@@H]1O
not listed: [19]
inactive: all other assays above

CCCCOC(=O)c1ccccc1
active: [1] 12.1 µM
not listed: [3]
inactive: all other assays above

CCCCCCCCCCCCCCCCOS(=O)(=O)O
active: [3] 45.2 µM | [4] 43.5 µM | [12] 44.2 µM
inactive: all other assays above

CC(C)c1nnc2ccc(-c3ocnc3-c3cc(F)ccc3F)cn12
active: [1] 52.6 µM | [2] 31.8 µM | [3] 25.2 µM | [4] 80.5 µM | [6] 0.0565 µM | [11] 59.1 µM | [12] 66.1 µM | [14] 12.8 µM | [17] 18.7 µM
not listed: HGF (gene 3082) | [19]
inactive: all other assays above

c1ccc2ncccc2c1
active: [10] 50 µM
not listed: [3]
inactive: all other assays above

O=C(NO)C1(NS(=O)(=O)c2ccc(Oc3ccc(F)cc3)cc2)CCOCC1
active: [1] 50 µM | [2] 68.9 µM | [4] 83.5 µM | [6] 72.6 µM | [11] 83.3 µM | [12] 50 µM | [17] 71.4 µM
not listed: [3]
inactive: all other assays above

CCc1cccc(CC)c1N
inactive: all assays above
